Assay results: PubChem BioAssay (Tox21)
Results filed as inconclusive are left out. Calls of active or inactive are those of the source. Unless noted, calls follow the shape of the dose curve; as a rule, active = well fitted curve in the direction sought with a large enough effect in the repeat runs; inconclusive = weak or mixed curves; inactive = no such curve, though single readings can be large; an effect the other way counts as inactive or inconclusive.

What was measured:
[1] = qHTS assay to identify aromatase inhibitors - cell viability counter screen (AID 743084);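 also: cells stimulated with testosterone during compound exposure; nearly all actives have a fitted effect of over 55% in size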
[2] = target: Aryl hydrocarbon receptor (Homo sapiens) (UniProt P35869); assay: qHTS assay to identify small molecule that activate the aryl hydrocarbon receptor (AhR) signaling pathway (AID 743085);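 also: HG2L7.5c1 human HepG2 liver cells with stably integrated DRE-driven firefly reporter; series mostly up to about 70 µM; nearly all actives have a fitted effect of over 15% in size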
Chain of Aryl hydrocarbon receptor (Homo sapiens) (P35869 whole entry, looked up): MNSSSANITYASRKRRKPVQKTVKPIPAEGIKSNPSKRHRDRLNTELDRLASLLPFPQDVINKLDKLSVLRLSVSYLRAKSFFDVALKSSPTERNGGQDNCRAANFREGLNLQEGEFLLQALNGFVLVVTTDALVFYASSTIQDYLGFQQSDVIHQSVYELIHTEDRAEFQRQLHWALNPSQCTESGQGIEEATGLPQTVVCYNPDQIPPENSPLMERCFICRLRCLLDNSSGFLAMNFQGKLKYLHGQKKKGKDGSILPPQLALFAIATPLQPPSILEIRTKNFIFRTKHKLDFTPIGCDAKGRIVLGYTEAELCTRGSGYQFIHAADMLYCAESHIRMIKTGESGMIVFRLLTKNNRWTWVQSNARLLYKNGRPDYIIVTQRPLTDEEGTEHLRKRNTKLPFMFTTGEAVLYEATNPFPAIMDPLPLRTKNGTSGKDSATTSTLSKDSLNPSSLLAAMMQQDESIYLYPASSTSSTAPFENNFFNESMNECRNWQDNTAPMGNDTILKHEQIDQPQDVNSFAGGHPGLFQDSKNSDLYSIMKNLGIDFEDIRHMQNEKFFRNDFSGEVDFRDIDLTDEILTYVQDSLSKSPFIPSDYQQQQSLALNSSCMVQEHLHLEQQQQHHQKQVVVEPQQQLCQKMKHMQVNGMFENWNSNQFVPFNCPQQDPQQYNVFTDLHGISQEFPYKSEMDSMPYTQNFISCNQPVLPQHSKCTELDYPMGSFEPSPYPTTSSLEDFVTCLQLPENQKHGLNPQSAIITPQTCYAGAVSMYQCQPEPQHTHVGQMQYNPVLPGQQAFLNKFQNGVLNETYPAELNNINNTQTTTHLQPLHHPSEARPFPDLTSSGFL
In short: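 Compounds were tested in HepG2 hepatocellular carcinoma cells harbouring a stably integrated luciferase gene under control of 20 DREs. Increased reporter signal after 24 h treatment at 37C was taken as AhR activation.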

[3] = qHTS assay to identify small molecule that activate the aryl hydrocarbon receptor (AhR) signaling pathway - cell viability counter screen (AID 743086);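 also: HepG2 liver cells carrying the AhR DRE luciferase reporter; series mostly up to about 70 µM; nearly all actives have a fitted effect of over 45% in size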
In short: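 HepG2-AhR-luc (HG2L7.5c1) cells, 4000/well, were preincubated 5 h at 37C, exposed to compound in qHTS format for 24 hr at 37C, then given CellTiter-Fluor for 30 min; viability was read as fluorescence in the reporter wells.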

[4] = target: Peroxisome proliferator-activated receptor gamma (Homo sapiens) (UniProt P37231); assay: qHTS assay to identify small molecule agonists of the peroxisome proliferator-activated receptor gamma (PPARg) signaling pathway (AID 743094; active = well fitted activation curve with a large enough effect in the signal ratio in the repeat runs, not every such curve was filed as active; the % refers to the signal ratio)
Chain of Peroxisome proliferator-activated receptor gamma (Homo sapiens) (P37231 whole entry, looked up): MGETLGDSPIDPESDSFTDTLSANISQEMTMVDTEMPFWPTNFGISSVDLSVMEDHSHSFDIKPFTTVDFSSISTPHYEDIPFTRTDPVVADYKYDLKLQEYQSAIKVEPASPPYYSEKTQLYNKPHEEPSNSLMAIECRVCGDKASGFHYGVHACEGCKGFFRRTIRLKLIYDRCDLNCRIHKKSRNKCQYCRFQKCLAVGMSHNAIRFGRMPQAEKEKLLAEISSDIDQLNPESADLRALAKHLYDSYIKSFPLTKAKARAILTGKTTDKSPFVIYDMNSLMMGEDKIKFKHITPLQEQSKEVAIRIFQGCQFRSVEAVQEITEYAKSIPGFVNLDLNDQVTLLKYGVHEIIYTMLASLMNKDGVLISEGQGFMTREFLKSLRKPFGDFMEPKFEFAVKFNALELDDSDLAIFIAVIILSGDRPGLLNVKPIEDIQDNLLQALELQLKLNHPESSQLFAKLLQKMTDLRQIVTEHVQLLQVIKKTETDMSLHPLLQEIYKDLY
In short: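 GeneBLAzer PPARg UAS-bla HEK293H cells carrying a stably integrated beta-lactamase reporter were pre-incubated 5 h at 37C, then exposed to compounds in DMSO for 17 h at 37C; LiveBLAzer B/G FRET substrate was added for 1 h at room temperature and fluorescence read.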

[5] = target: Peroxisome proliferator-activated receptor gamma (Homo sapiens) (UniProt P37231); assay: qHTS assay to identify small molecule antagonists of the peroxisome proliferator-activated receptor gamma (PPARg) signaling pathway (AID 743191; calls by dose curve; also: series mostly up to about 63 µM; nearly all actives have a fitted effect of over 30% in size)
In short: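 GeneBLAzer PPARg UAS-bla HEK293H cells carrying a UAS-driven beta-lactamase reporter were plated at 3000 cells/well, preincubated 5 h at 37C, then given compound for 17 h at 37C; LiveBLAzer B/G FRET substrate was read after 1 h at room temperature.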

[6] = qHTS assay to identify small molecule antagonists of the peroxisome proliferator-activated receptor gamma (PPARg) signaling pathway - cell viability counter screen (AID 743194); also: nearly all actives have a fitted effect of over 55% in size
In short: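 PPARg-UAS-bla HEK293H cells were plated, rested 5 h at 37 C, then treated with compounds plus rosiglitazone (50 nM final) for 17 h at 37 C; viability was then read by CellTiter-Glo luminescence after 30 min at room temperature.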

[7] = qHTS assay for small molecule agonists of the antioxidant response element (ARE) signaling pathway (AID 743202; active = well fitted activation curve with a large enough effect in the signal ratio in the repeat runs, not every such curve was filed as active; the % refers to the signal ratio)
In short: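 Compounds delivered in DMSO to ARE-bla HepG2 cells (2,000 cells/well, pre-incubated 5 h) and left 16 h at 37 C. LiveBLAzer B/G FRET substrate then added for 2 h at RT before fluorescence reading.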

[8] = qHTS assay for small molecule agonists of the antioxidant response element (ARE) signaling pathway - cell viability counter screen (AID 743203; calls by dose curve; also: nearly all actives have a fitted effect of over 55% in size)
In short: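 CellSensor ARE-bla HepG2 cells, 2,000 per well, rested 5 hrs at 37C/5% CO2, then exposed to compound in DMSO for 16 hrs; viability read as CellTiter-Glo luminescence after 30 min at room temperature, in the reporter wells.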

[9] = qHTS assay for small molecule activators of the heat shock response signaling pathway - cell viability counter screen (AID 743209); also: nearly all actives have a fitted effect of over 50% in size
In short: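 CellSensor HSE-bla HeLa cells, plated overnight at 37 C/5% CO2, were exposed to compounds in DMSO for 5 h at 37 C. Viability was then read in the same wells by CellTiter-Glo luminescence after 30 min at room temperature.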

[10] = qHTS assay for small molecule activators of the heat shock response signaling pathway (AID 743210; active = well fitted activation curve with a large enough effect in the signal ratio in the repeat runs, with a control signal flat, not every such curve was filed as active; the % refers to the signal ratio;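 also: HeLa cells with beta-lactamase reporter driven by heat shock elements; series mostly up to about 63 µM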)
In short: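 Reporter gene assay: HeLa cells stably bearing an HSE-bla construct, compound treatment 5 h at 37 C, LiveBLAzer substrate 2.5 h at RT, fluorescence intensity.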

[11] = qHTS assay to identify small molecule agonists of the peroxisome proliferator-activated receptor delta (PPARd) signaling pathway - cell viability counter screen (AID 743211); also: nearly all actives have a fitted effect of over 55% in size
In short: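 Counter screen for cytotoxicity run in parallel with the PPARd reporter screen. Beta-lactamase reporter HEK293H cells exposed to compounds 17 h; ATP-based CellTiter-Glo luminescence quantified viability.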

[12] = qHTS assay to identify small molecule antagonists of the peroxisome proliferator-activated receptor delta (PPARd) signaling pathway - cell viability counter screen (AID 743213); also: nearly all actives have a fitted effect of over 50% in size
In short: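 Luminescence from CellTiter-Glo, added after the bla read and incubated 30 min at room temperature, gives viability of HEK293H PPARd-bla cells exposed to compounds for 17 h at 37 C with 300 nM L165041.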

[13] = target: Peroxisome proliferator-activated receptor delta (Homo sapiens) (UniProt Q03181); assay: qHTS assay to identify small molecule antagonists of the peroxisome proliferator-activated receptor delta (PPARd) signaling pathway (AID 743215; active = well fitted inhibition curve with a large enough effect in the signal ratio in the repeat runs, not every such curve was filed as active; the % refers to the signal ratio;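 also: cells stimulated with agonist L165041 at 300 nM final during compound exposure; series mostly up to about 62 µM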)
Chain of Peroxisome proliferator-activated receptor delta (Homo sapiens) (Q03181 whole entry, looked up): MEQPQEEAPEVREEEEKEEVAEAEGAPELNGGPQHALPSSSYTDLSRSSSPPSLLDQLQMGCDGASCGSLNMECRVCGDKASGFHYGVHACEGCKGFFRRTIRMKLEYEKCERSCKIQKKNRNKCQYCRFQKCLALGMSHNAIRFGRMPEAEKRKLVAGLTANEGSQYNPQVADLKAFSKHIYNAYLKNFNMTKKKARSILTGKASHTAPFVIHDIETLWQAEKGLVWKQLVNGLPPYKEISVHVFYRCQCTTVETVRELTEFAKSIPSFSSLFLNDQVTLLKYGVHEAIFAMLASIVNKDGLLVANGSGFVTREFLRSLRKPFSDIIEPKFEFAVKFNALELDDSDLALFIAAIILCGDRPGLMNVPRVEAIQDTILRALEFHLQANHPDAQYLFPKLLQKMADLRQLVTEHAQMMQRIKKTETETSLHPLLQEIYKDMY
In short: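 PPARd UAS-bla HEK293H cells were pre-incubated 5 h at 37 C, then given test compounds in DMSO plus agonist L165041 (300 nM final). After 17 h at 37 C, beta-lactamase FRET substrate was added; fluorescence read after 2 h at room temperature.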

[14] = target: Bile acid receptor (Homo sapiens) (UniProt Q96RI1); assay: qHTS assay to identify small molecule antagonists of the farnesoid-X-receptor (FXR) signaling pathway (AID 743217; active = well fitted inhibition curve with a large enough effect in the signal ratio in the repeat runs, not every such curve was filed as active; the % refers to the signal ratio)
Chain of Bile acid receptor (Homo sapiens) (Q96RI1 whole entry, looked up): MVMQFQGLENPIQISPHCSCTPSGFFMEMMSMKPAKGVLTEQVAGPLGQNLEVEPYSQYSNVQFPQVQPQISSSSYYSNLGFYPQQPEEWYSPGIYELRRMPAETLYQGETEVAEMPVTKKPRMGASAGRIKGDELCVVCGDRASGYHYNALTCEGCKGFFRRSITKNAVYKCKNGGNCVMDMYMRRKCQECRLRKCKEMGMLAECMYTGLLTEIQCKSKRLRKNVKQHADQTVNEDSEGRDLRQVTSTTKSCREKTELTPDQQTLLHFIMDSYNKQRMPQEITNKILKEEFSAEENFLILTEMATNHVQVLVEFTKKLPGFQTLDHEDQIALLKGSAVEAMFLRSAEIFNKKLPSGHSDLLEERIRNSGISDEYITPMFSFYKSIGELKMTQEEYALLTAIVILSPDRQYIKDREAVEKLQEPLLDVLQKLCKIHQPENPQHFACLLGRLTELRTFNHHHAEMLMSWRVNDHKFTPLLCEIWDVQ
In short: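 FXR-UAS-bla HEK 293T cells pre-incubated 5 h at 37 °C, then exposed to compounds with chenodeoxycholic acid (50 uM final) for 16 h at 37 °C. Beta-lactamase reporter read by LiveBLAzer B/G FRET substrate fluorescence after 2 h at room temperature.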

[15] = qHTS assay to identify small molecule agonists of the farnesoid-X-receptor (FXR) signaling pathway - cell viability counter screen (AID 743218); also: nearly all actives have a fitted effect of over 45% in size
In short: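 FXR-UAS-bla HEK 293T cells, plated 5 h at 37 C, were exposed to compounds for 16 h at 37 C. CellTiter-Glo was then added to the same wells as the bla readout; luminescence read after 30 min at room temperature.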

[16] = target: Bile acid receptor (Homo sapiens) (UniProt Q96RI1); assay: qHTS assay to identify small molecule agonists of the farnesoid-X-receptor (FXR) signaling pathway (AID 743220; active = well fitted activation curve with a large enough effect in the signal ratio in the repeat runs, not every such curve was filed as active; the % refers to the signal ratio)
In short: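 Beta-lactamase reporter under UAS control in GeneBLAzer FXR HEK 293T cells (5000/well) measured with LiveBLAzer FRET substrate after 2 h at room temperature. Compound exposure lasted 16 h at 37C.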

[17] = qHTS assay to identify small molecule antagonists of the farnesoid-X-receptor (FXR) signaling pathway - cell viability counter screen (AID 743221; active = well fitted cell-killing curve with a large enough effect in the repeat runs, not every such curve was filed as active; also: nearly all actives have a fitted effect of over 50% in size)
In short: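 Multiplexed counter screen: viability of FXR-bla HEK 293T cells under agonist stimulation by chenodeoxycholic acid (50 uM, final) and test compound for 16 h at 37 C, measured by CellTiter-Glo luminescence in the reporter wells.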

[18] = target: Vitamin D3 receptor (Homo sapiens) (UniProt P11473); assay: qHTS assay to identify small molecule agonists of the vitamin D receptor (VDR) signaling pathway (AID 743222; calls by dose curve)
Chain of Vitamin D3 receptor (Homo sapiens) (P11473 whole entry, looked up): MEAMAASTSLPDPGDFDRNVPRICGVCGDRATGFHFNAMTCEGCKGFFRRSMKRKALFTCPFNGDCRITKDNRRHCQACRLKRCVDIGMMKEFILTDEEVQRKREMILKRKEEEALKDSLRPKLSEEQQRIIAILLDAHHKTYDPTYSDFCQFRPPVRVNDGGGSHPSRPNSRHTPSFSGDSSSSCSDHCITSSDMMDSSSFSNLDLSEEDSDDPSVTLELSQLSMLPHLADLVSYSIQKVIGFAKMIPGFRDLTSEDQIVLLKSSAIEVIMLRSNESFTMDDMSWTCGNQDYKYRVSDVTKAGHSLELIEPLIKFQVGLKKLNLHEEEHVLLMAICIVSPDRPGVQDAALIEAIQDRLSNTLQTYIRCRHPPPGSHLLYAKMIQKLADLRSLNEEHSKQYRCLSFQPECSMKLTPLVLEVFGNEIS
In short: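 VDR-bla cells were plated 4 h at 37C/5% CO2, then exposed to compounds in DMSO for 16 h. After LiveBLAzer B/G FRET substrate addition and 2 h at room temperature, beta-lactamase reporter fluorescence was read.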

[19] = target: Vitamin D3 receptor (Homo sapiens) (UniProt P11473); assay: qHTS assay to identify small molecule antagonists of the vitamin D receptor (VDR) signaling pathway (AID 743223; active = well fitted inhibition curve with a large enough effect in the signal ratio in the repeat runs, not every such curve was filed as active; the % refers to the signal ratio)
In short: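 Cells carrying a VDR-driven beta-lactamase reporter (VDR-bla) were co-treated with compound and 3 nM final 1alpha,25-dihydroxyvitamin D3 for 16 h at 37C; reporter activity was measured as FRET substrate fluorescence after 2 h at room temperature.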

[20] = target: Peroxisome proliferator-activated receptor delta (Homo sapiens) (UniProt Q03181); assay: qHTS assay to identify small molecule agonists of the peroxisome proliferator-activated receptor delta (PPARd) signaling pathway (AID 743212; calls by dose curve)
In short: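 A PPARd-bla HEK293H line with beta-lactamase under an Upstream Activator Sequence is treated with compounds at 37 C. Substrate loading for 2 h at room temperature precedes the fluorescence measurement.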

Measured: Potency

Cc1ccc2oc(=O)ccc2c1
not listed: [20]
inactive: all other assays above

CCCCCOC(C)=O
not listed: [20]
inactive: all other assays above

Nc1ccccc1[N+](=O)[O-]
not listed: [18] | [19] | [20]
inactive: all other assays above

COc1ccc(Nc2ccccc2)c(C)c1
not listed: [12] | [14] | [16] | [18] | [19]
inactive: all other assays above
